# Data reported in PubChem BioAssay (EPA / NIEHS).
# Values joined by “and” are separate entries in the source; they are usually repeats but may differ in a detail not shown here. Equal entries are not always repeated. Some compounds were tested as several samples or in several runs, with calls that do not always agree. Active and inactive are the calls of the source. The calls were made as follows: active = hit-call score of the fitted dose curve at least 0.9, where 1 is the maximum; inactive = score below 0.9.
# How the values were obtained:
# [1] = read-out: Intercellular Adhesion Molecule 1 (ICAM1), ICAM1 (gene 3383); test: BSK_BF4T_ICAM1: BioMAP Diversity Plus: BF4T Assay for Intercellular Adhesion Molecule 1 (ICAM1) Biomarker Activity (AID 2284260); details: primary human bronchial epithelial cells with fibroblasts
# In short: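 ICAM-1 levels measured by ELISA after 24 h chemical treatment of bronchial epithelial cell/dermal fibroblast co-cultures, read against DMSO baseline. Overt cytotoxicity checked in parallel cultures by sulforhodamine B staining.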
# [2] = read-out: Interleukin-8 (IL8), CXCL8 (gene 3576); test: BSK_MyoF_IL8: BioMAP Diversity Plus: MyoF Assay for Interleukin-8 (IL8) Biomarker Activity (AID 2284261); details: primary human lung fibroblasts
# In short: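 Lung fibroblasts (human primary) → chemical exposure → 24 h → IL-8 measured by ELISA. Signal increase scored versus DMSO control.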
# CD90, THY1 (gene 7070) = test: BSK_BF4T_CD90: BioMAP Diversity Plus: BF4T Assay for CD90 Biomarker Activity (AID 2284262); details: primary human bronchial epithelial cells with fibroblasts
# In short: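 CD90 levels by ELISA after 24 h treatment of human bronchial epithelial cell/dermal fibroblast cultures, analysed versus DMSO. Overt cytotoxicity checked in parallel cultures by sulforhodamine B staining.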
# [3] = read-out: Interleukin-8 (IL8), CXCL8 (gene 3576); test: BSK_BF4T_IL8: BioMAP Diversity Plus: BF4T Assay for Interleukin-8 (IL8) Biomarker Activity (AID 2284263); details: primary human bronchial epithelial cells with fibroblasts
# In short: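 Human bronchial epithelial cells with dermal fibroblasts co-culture; IL-8 measured by ELISA 24 hours after dosing, fitted vs DMSO. Cytotoxicity tracked in parallel cultures by SRB total-protein staining.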
# [4] = read-out: Interleukin-1 alpha (IL1a), IL1A (gene 3552); test: BSK_BF4T_IL1a: BioMAP Diversity Plus: BF4T Assay for Interleukin-1 alpha (IL1a) Biomarker Activity (AID 2284264); details: primary human bronchial epithelial cells with fibroblasts
# In short: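 ELISA read-out of IL-1α from bronchial epithelial cell/dermal fibroblast co-cultures 24 h after compound addition. Increases scored against DMSO negative control. Cytotoxicity monitored by sulforhodamine B staining of parallel cultures.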
# Decorin, DCN (gene 1634) = test: BSK_MyoF_Decorin: BioMAP Diversity Plus: MyoF Assay for Decorin Biomarker Activity (AID 2284265); details: primary human lung fibroblasts
# In short: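 ELISA readout of decorin, 24 h post-dosing; primary human lung fibroblast (MyoF) culture; gain-of-signal fit vs DMSO baseline.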
# KRT18 (gene 3875) = test: BSK_BF4T_Keratin818: BioMAP Diversity Plus: BF4T Assay for Keratin 818 Biomarker Activity (AID 2284266); details: primary human bronchial epithelial cells with fibroblasts
# In short: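 Keratin 8/18 levels quantified by ELISA after 24 h chemical treatment of bronchial epithelial cell/dermal fibroblast co-cultures, fitted in positive direction relative to DMSO. Parallel SRB staining tracks overt cytotoxicity.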
# [5] = BSK_MyoF_SRB: Viability Assessment in the BioMAP Diversity Plus: MyoF Assay (AID 2284267); details: primary human lung fibroblasts;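 also: total protein by SRB absorbance in parallel cultures as cytotoxicity measure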
# In short: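 Lung fibroblast cultures, 24 h post-dose; fix 10% TCA, stain 0.1% SRB, read 560 nm. Signal = total protein as cytotoxicity measure; fitted relative to DMSO negative control.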
# [6] = read-out: Matrix Metallopeptidase 1 (MMP1), MMP1 (gene 4312); test: BSK_MyoF_MMP1: BioMAP Diversity Plus: MyoF Assay for Matrix Metallopeptidase 1 (MMP1) Biomarker Activity (AID 2284268); details: primary human lung fibroblasts
# In short: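 Cells: human lung fibroblasts. Exposure: 24 h chemical dosing. Detection: ELISA for MMP1. Analysis: upward fitting against DMSO negative control.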
# [7] = read-out: TIMP metallopeptidase inhibitor 1 (TIMP1), TIMP1 (gene 7076); test: BSK_MyoF_TIMP1: BioMAP Diversity Plus: MyoF Assay for TIMP metallopeptidase inhibitor 1 (TIMP1) Biomarker Activity (AID 2284269); details: primary human lung fibroblasts
# In short: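 TIMP-1 levels were determined by ELISA in human lung fibroblasts treated for 24 h. DMSO served as negative control and baseline for upward curve fitting.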
# [8] = read-out: Matrix Metallopeptidase 3 (MMP3), MMP3 (gene 4314); test: BSK_BF4T_MMP3: BioMAP Diversity Plus: BF4T Assay for Matrix Metallopeptidase 3 (MMP3) Biomarker Activity (AID 2284271); details: primary human bronchial epithelial cells with fibroblasts
# In short: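 MMP-3 level read by ELISA after 24 h chemical exposure of bronchial epithelial cell/dermal fibroblast co-cultures, fitted upward relative to DMSO. Parallel cultures stained with 0.1% SRB after TCA fixation gauge overt cytotoxicity.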
# [9] = read-out: Tissue plasminogen activator (tPA), PLAT (gene 5327); test: BSK_BF4T_tPA: BioMAP Diversity Plus: BF4T Assay for Tissue plasminogen activator (tPA) Biomarker Activity (AID 2284272); details: primary human bronchial epithelial cells with fibroblasts
# In short: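 tPA level quantified by ELISA at 24 h post-treatment in bronchial epithelial/dermal fibroblast co-cultures, gain of signal scored against DMSO baseline. Parallel cultures stained with 0.1% SRB (560 nm) to flag overt cytotoxicity.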
# [10] = read-out: Plasminogen Activator Inhibitor-1 (PAI1), SERPINE1 (gene 5054); test: BSK_BF4T_PAI1: BioMAP Diversity Plus: BF4T Assay for Plasminogen Activator Inhibitor-1 (PAI1) Biomarker Activity (AID 2284273); details: primary human bronchial epithelial cells with fibroblasts
# In short: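 PAI-1 levels quantified by ELISA 24 h post-dosing in bronchial epithelial cell plus dermal fibroblast cultures. Signal gain referenced to DMSO baseline. Sulforhodamine B total-protein staining of parallel wells checked cytotoxicity.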
# [11] = BSK_BF4T_SRB: Viability Assessment in the BioMAP Diversity Plus: BF4T Assay (AID 2284274); details: primary human bronchial epithelial cells with fibroblasts
# In short: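 Cytotoxicity measured as total protein: cells fixed with 10% TCA, stained with 0.1% SRB, read at 560 nm. Bronchial epithelial/dermal fibroblast co-culture, 24 h after dosing, with positive-direction fitting relative to DMSO.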
# [12] = read-out: urokinase Plasminogen Activator (uPA), PLAU (gene 5328); test: BSK_BF4T_uPA: BioMAP Diversity Plus: BF4T Assay for urokinase Plasminogen Activator (uPA) Biomarker Activity (AID 2284275); details: primary human bronchial epithelial cells with fibroblasts
# In short: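 uPA levels measured by ELISA at 24 hours in BF4T cultures (bronchial epithelial cells plus dermal fibroblasts) and compared with DMSO; cytotoxicity tracked in parallel cultures by sulforhodamine B staining.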
# [13] = read-out: Matrix Metallopeptidase 9 (MMP9), MMP9 (gene 4318); test: BSK_BF4T_MMP9: BioMAP Diversity Plus: BF4T Assay for Matrix Metallopeptidase 9 (MMP9) Biomarker Activity (AID 2284276); details: primary human bronchial epithelial cells with fibroblasts
# In short: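 MMP-9 levels were measured by ELISA after 24 h exposure of bronchial epithelial cell/dermal fibroblast co-cultures, with DMSO as baseline. Parallel cultures were stained with 0.1% SRB after TCA fixation, read at 560 nm, to flag overt cytotoxicity.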
# [14] = read-out: Interleukin-8 (IL8), CXCL8 (gene 3576); test: BSK_IMphg_IL8: BioMAP Diversity Plus: IMphg Assay for Interleukin-8 (IL8) Biomarker Activity (AID 2284277); details: primary human endothelial cells with macrophages
# In short: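 IL-8 levels were measured by ELISA 24 h after dosing in primary human venular endothelial cell–macrophage cultures, referenced to DMSO; parallel SRB staining monitored overt cytotoxicity.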
# [15] = read-out: Intercellular Adhesion Molecule 1 (ICAM1), ICAM1 (gene 3383); test: BSK_BE3C_ICAM1: BioMAP Diversity Plus: BE3C Assay for Intercellular Adhesion Molecule 1 (ICAM1) Biomarker Activity (AID 2284278); details: primary human bronchial epithelial cells;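 also: cell-surface ICAM-1 protein level quantified by ELISA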
# In short: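 ELISA read-out of ICAM-1 on human lung bronchial epithelial primary cells, 24 h post-dosing; positive-direction curve fit, DMSO = baseline. SRB total-protein staining of parallel cultures flagged overt cytotoxicity.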
# [16] = read-out: Interferon-inducible T-cell alpha chemoattractant (ITAC), CXCL11 (gene 6373); test: BSK_BE3C_ITAC: BioMAP Diversity Plus: BE3C Assay for Interferon-inducible T-cell alpha chemoattractant (ITAC) Biomarker Activity (AID 2284279); details: primary human bronchial epithelial cells
# In short: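 The assay measures I-TAC levels by ELISA in human primary bronchial epithelial cell cultures 24 hours after chemical treatment. Values reflect signal increase over the DMSO baseline.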
# [17] = read-out: Matrix Metallopeptidase 1 (MMP1), MMP1 (gene 4312); test: BSK_BF4T_MMP1: BioMAP Diversity Plus: BF4T Assay for Matrix Metallopeptidase 1 (MMP1) Biomarker Activity (AID 2284270); details: primary human bronchial epithelial cells with fibroblasts
# In short: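 MMP-1 quantified by ELISA in primary human bronchial epithelial/dermal fibroblast co-cultures, 24 hours post-dosing, with DMSO as baseline; parallel sulforhodamine B staining (560 nm) tracks overt cytotoxicity.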
smiles,measurement,setting,value
O=S(=O)(OCCOC(F)(F)F)C(F)(F)F,outcome,[1],inactive
same,outcome,[2],inactive
same,outcome,"CD90, THY1 (gene 7070)",inactive
same,outcome,[3],inactive
same,outcome,[4],inactive
same,outcome,"Decorin, DCN (gene 1634)",inactive
same,outcome,KRT18 (gene 3875),inactive
same,outcome,[5],inactive
same,outcome,[6],inactive
same,outcome,[7],inactive
same,outcome,[8],inactive
same,outcome,[9],inactive
same,outcome,[10],inactive
same,outcome,[11],inactive
same,outcome,[12],inactive
same,outcome,[13],inactive
same,outcome,[14],inactive
same,outcome,[15],inactive
same,outcome,[16],inactive
NC(=O)C(F)(F)C(F)(F)C(F)(F)C(F)(F)F,outcome,[1],inactive
same,outcome,[2],inactive
same,outcome,"CD90, THY1 (gene 7070)",inactive
same,outcome,[4],inactive
same,outcome,"Decorin, DCN (gene 1634)",inactive
same,outcome,KRT18 (gene 3875),inactive
same,outcome,[5],inactive
same,outcome,[6],inactive
same,outcome,[17],inactive
same,outcome,[8],inactive
same,outcome,[9],inactive
same,outcome,[10],inactive
same,outcome,[11],inactive
same,outcome,[12],inactive
same,outcome,[13],inactive
same,outcome,[14],inactive
same,outcome,[15],inactive
same,outcome,[16],inactive
FC(F)(F)C(F)(F)C(F)(F)C(F)(F)C(F)(F)C(F)(F)C(F)(F)Br,outcome,[1],inactive
same,outcome,[2],inactive
same,outcome,[3],inactive
same,outcome,[4],inactive
same,outcome,"Decorin, DCN (gene 1634)",inactive
same,outcome,KRT18 (gene 3875),inactive
same,outcome,[5],inactive
same,outcome,[7],inactive
same,outcome,[8],inactive
same,outcome,[9],inactive
same,outcome,[10],inactive
same,outcome,[11],inactive
same,outcome,[12],inactive
same,outcome,[13],inactive
same,outcome,[14],inactive
same,outcome,[15],inactive
same,outcome,[16],inactive
O=C(O)C(F)(F)C(F)(F)C(F)F,outcome,[1],inactive
same,outcome,[2],inactive
same,outcome,"CD90, THY1 (gene 7070)",inactive
same,outcome,[3],inactive
same,outcome,[4],inactive
same,AC50,"Decorin, DCN (gene 1634)",30 µM (active)
same,outcome,"Decorin, DCN (gene 1634)",inactive
same,outcome,KRT18 (gene 3875),inactive
same,outcome,[5],inactive
same,outcome,[6],inactive
same,outcome,[17],inactive
same,outcome,[8],inactive
same,outcome,[9],inactive
same,outcome,[10],inactive
same,outcome,[11],inactive
same,outcome,[12],inactive
same,outcome,[13],inactive
same,outcome,[14],inactive
same,outcome,[15],inactive
same,outcome,[16],inactive
FC(F)(F)C(F)(F)C(F)(F)C(F)(F)C(F)(F)C(F)(F)C(F)(F)I,outcome,[1],inactive
same,outcome,[2],inactive
same,outcome,"CD90, THY1 (gene 7070)",inactive
same,outcome,[4],inactive
same,outcome,"Decorin, DCN (gene 1634)",inactive
same,outcome,KRT18 (gene 3875),inactive
same,AC50,[5],4.81 µM (active) and 4.71 µM (active)
same,AC50,[6],2.4 µM (active) and 2.55 µM (active)
same,outcome,[8],inactive
same,outcome,[9],inactive
same,outcome,[10],inactive
same,outcome,[11],inactive
same,outcome,[12],inactive
same,outcome,[13],inactive
same,outcome,[14],inactive
same,outcome,[15],inactive
same,outcome,[16],inactive
